{"source": "the supplement of paper PMC9446081", "note": "Among all 39,000 compounds or so, about 220 (0.56%) showed activity. For the sample, actives were picked, then their nearest neighbours and some compounds at random.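 Note: Wild-type cells incubated without shaking, value is the mean of two biological replicates.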"}
{"system": "Escherichia coli K-12 BW25113", "test": "relative growth (OD600 normalised to plate interquartile mean) (fraction); higher = less growth inhibition, active = 0.2 or less", "conditions": "50 µM; LB; incubation time: overnight (16-24 h)"}
{"smiles": "CC(=O)N1C[C@@H]2C(=O)N(C)C3(CCN(S(=O)(=O)Cc4ccccc4)CC3)[C@H]2C1", "relative growth": "0.958 (inactive)"}
{"smiles": "Cc1ccc(S(=O)(=O)Nc2ccc3c(c2)C(=O)N([C@@H](C)CO)C[C@@H](C)[C@H](CN(C)C(=O)CCC(F)(F)F)OCCCC[C@H](C)O3)cc1", "relative growth": "0.979 (inactive)"}
{"smiles": "CCCCCCCCCCCCC[N+](C)(C)Cc1ccccc1", "relative growth": "0.0319 (active)"}
{"smiles": "CC(=O)On1cc(F)c(=O)[nH]c1=O", "relative growth": "0.0691 (active)"}
{"smiles": "O=C1CN(N=Cc2ccc([N+](=O)[O-])o2)C(=O)N1", "relative growth": "0.0462 (active)"}
{"smiles": "CCNC(=O)C[C@@H]1CC[C@H]2[C@H](COc3ccc(NS(=O)(=O)c4ccccc4C)cc3C(=O)N2C)O1", "relative growth": "0.981 (inactive)"}
{"smiles": "[N-]=[N+]=Nc1ccccc1C[C@@]1(C(=O)NC[C@@H](O)CO)N=C(c2ccc(OCCCO)cc2)O[C@@H]1c1ccccc1", "relative growth": "1 (inactive)"}
{"smiles": "COc1ccccc1CNC(=O)C[C@@H]1C[C@@H]2c3cc(NC(=O)NC4CCCC4)ccc3O[C@@H]2[C@H](CO)O1", "relative growth": "0.983 (inactive)"}
{"smiles": "Nc1nc(=O)c2nc(Br)n([C@@H]3O[C@@H]4COP(=O)(O)O[C@H]4[C@H]3O)c2[nH]1", "relative growth": "1.03 (inactive)"}
{"smiles": "NC1CCN(Cc2ccccc2)CC1", "relative growth": "1.09 (inactive)"}
{"smiles": "CC1=C(C(=O)O)N2C(=O)C(NC(=O)C(N)c3ccccc3)C2SC1", "note": "(stereo not given)", "relative growth": "1.03 (inactive)"}
{"smiles": "NCC1OC(OC2C(N)CC(N)C(O)C2OC2OC(CO)C(O)C2O)C(N)C(O)C1O.O=S(=O)(O)O", "note": "(stereo not given)", "relative growth": "0.78 (inactive)"}
{"smiles": "Cc1ccc(S(=O)(=O)N[C@@H]2C=C[C@H](CC(=O)NCCN3CCCCC3)O[C@@H]2CO)cc1", "relative growth": "1.01 (inactive)"}
{"smiles": "CN(C)[C@@H]1C(=O)C(C(=O)NCN2CCCC2)=C(O)[C@@]2(O)C(O)=C3C(=O)c4c(O)cccc4[C@@](C)(O)[C@H]3C[C@@H]12", "relative growth": "0.516 (inactive)"}
{"smiles": "O=c1[nH]c(=O)n([C@@H]2C[C@@H](O)[C@@H](CO)O2)cc1F", "relative growth": "0.0303 (active)"}
{"smiles": "C[C@H](CO)N1C[C@H](C)[C@H](CN(C)C(=O)c2cccc(F)c2)Oc2cc(-c3cccnc3)ccc2S1(=O)=O", "relative growth": "1.03 (inactive)"}
{"smiles": "C[C@H]1CN([C@@H](C)CO)C(=O)c2cccc(NS(C)(=O)=O)c2O[C@@H]1CN(C)Cc1ccc(C(F)(F)F)cc1", "relative growth": "1.01 (inactive)"}
{"smiles": "CC(C)(C)CC(C)(C)c1ccc(OCCOCC[N+](C)(C)Cc2ccccc2)cc1.[Cl-]", "relative growth": "0.0469 (active)"}
{"smiles": "Cc1noc(C)c1NC(=O)N(C)C[C@H]1Oc2ccc(NC(=O)Nc3ccc(C(F)(F)F)cc3)cc2CC(=O)N([C@H](C)CO)C[C@H]1C", "relative growth": "0.935 (inactive)"}
{"smiles": "Cc1noc(C)c1NC(=O)Nc1ccc2c(c1)C(=O)N([C@H](C)CO)C[C@@H](C)[C@H](CN(C)S(=O)(=O)c1cccs1)OCCCC[C@H](C)O2", "relative growth": "0.988 (inactive)"}
{"smiles": "Cl.Nc1ccn(C2OC(CO)C(O)C2(F)F)c(=O)n1", "note": "(stereo not given)", "relative growth": "1.09 (inactive)"}
{"smiles": "C[C@H](NC(=O)C[C@H]1C=C[C@@H](NC(=O)CN2CCOCC2)[C@H](CO)O1)c1ccccc1", "relative growth": "1 (inactive)"}
{"smiles": "Cc1noc(C)c1NC(=O)Nc1cccc2c1O[C@@H](CN(C)Cc1ccc(Oc3ccccc3)cc1)[C@H](C)CN([C@H](C)CO)C2=O", "relative growth": "0.995 (inactive)"}
{"smiles": "C[C@@H]1CN([C@H](C)CO)S(=O)(=O)c2ccc(C#CC3(O)CCCC3)cc2O[C@H]1CN(C)C(=O)Nc1cccc(F)c1", "relative growth": "1 (inactive)"}
{"smiles": "C[C@@H]1CN([C@H](C)CO)C(=O)c2cc(NS(=O)(=O)c3ccccc3)ccc2O[C@@H](C)CCCCO[C@H]1CN(C)Cc1ccc(C(=O)O)cc1", "relative growth": "1 (inactive)"}
{"smiles": "Cc1cc(C(=O)Nc2cccc3c2O[C@@H](CN(C)S(=O)(=O)c2ccccc2)[C@H](C)CN([C@@H](C)CO)C3=O)n(C)n1", "relative growth": "1.01 (inactive)"}
{"smiles": "Cc1noc(C)c1NC(=O)N(C)C[C@H]1OCCCC[C@@H](C)Oc2ccc(NC(=O)C3CCCCC3)cc2C(=O)N([C@@H](C)CO)C[C@H]1C", "relative growth": "0.976 (inactive)"}
{"smiles": "COc1ccc(S(=O)(=O)Nc2ccc3c(c2)C(=O)N([C@@H](C)CO)C[C@H](C)[C@H](CN(C)S(=O)(=O)c2ccc(F)cc2)O3)cc1", "relative growth": "1 (inactive)"}
{"smiles": "CN1CCN(C(=O)C[C@@H]2CC[C@@H]3[C@H](COC[C@H](O)CN3C(=O)Nc3ccc4c(c3)OCO4)O2)CC1", "relative growth": "0.974 (inactive)"}
{"smiles": "O=c1[nH]c(=O)n(C2CC(O)C(CO)O2)cc1I", "note": "(stereo not given)", "relative growth": "1.06 (inactive)"}
{"smiles": "Cc1ccc(S(=O)(=O)Nc2ccc3c(c2)C(=O)N([C@@H](C)CO)C[C@H](C)[C@H](CN(C)S(C)(=O)=O)OCCCC[C@@H](C)O3)cc1", "relative growth": "1 (inactive)"}
{"smiles": "C[C@@H]1CN([C@@H](C)CO)C(=O)Cc2cc(NC(=O)Cc3cn(C)c4ccccc34)ccc2O[C@H]1CN(C)Cc1ccc(C(F)(F)F)cc1", "relative growth": "1.02 (inactive)"}
{"smiles": "CC1CCc2c(N3CCC(O)CC3)c(F)cc3c(=O)c(C(=O)O)cn1c23", "note": "(stereo not given)", "relative growth": "0.0484 (active)"}
{"smiles": "C[C@@H]1CN([C@H](C)CO)C(=O)c2ccccc2-c2ccccc2CO[C@@H]1CN(C)S(=O)(=O)c1cn(C)cn1", "relative growth": "0.997 (inactive)"}
{"smiles": "C/C=C\\C1=C(C(=O)O)N2C(=O)[C@H](NC(=O)[C@@H](N)c3ccc(O)cc3)[C@@H]2SC1", "relative growth": "0.912 (inactive)"}
{"smiles": "OC[C@@H](O)[C@H]1O[C@H](c2ccccc2)OC[C@@H]1O", "relative growth": "1.05 (inactive)"}
{"smiles": "Cc1nnc(NCc2ccccc2)n(N)c1=O", "relative growth": "0.975 (inactive)"}
{"smiles": "Fc1cccc2c(Cl)ccnc12", "relative growth": "0.976 (inactive)"}
{"smiles": "Nc1c2c(nc3ccccc13)CCCC2", "relative growth": "0.985 (inactive)"}
{"smiles": "NCCC(O)C(=O)NC1CC(N)C(OC2OC(CN)C(O)C(O)C2O)C(O)C1OC1OC(CO)C(O)C(N)C1O.O", "note": "(stereo not given)", "relative growth": "0.0465 (active)"}
{"smiles": "CCCCNc1ccccc1", "relative growth": "0.996 (inactive)"}
{"smiles": "CCCNC(=O)N1CC[C@]2(CC1)CN([C@@H](CO)c1[nH]c3cc(ccc3c12)OC)C(=O)CN1CCOCC1", "relative growth": "0.998 (inactive)"}
{"smiles": "C[C@@H]1CN([C@@H](C)CO)C(=O)c2cc(N(C)C)ccc2O[C@@H](C)CCCCO[C@@H]1CN(C)C(=O)Nc1ccc(C(F)(F)F)cc1", "relative growth": "0.928 (inactive)"}
{"smiles": "Cc1[nH]c(=O)c(C(=O)O)c2c1CCC2", "relative growth": "0.994 (inactive)"}
{"smiles": "CNC[C@H]1Oc2cc(C#CCN(C)C)ccc2S(=O)(=O)N([C@H](C)CO)C[C@@H]1C", "relative growth": "1.02 (inactive)"}
{"smiles": "C[C@@H]1CCCCO[C@@H](CN(C)C(=O)CCC(F)(F)F)[C@H](C)CN([C@H](C)CO)C(=O)c2cc(NS(=O)(=O)c3ccccc3)ccc2O1", "relative growth": "0.994 (inactive)"}
{"smiles": "CC(C)CC#Cc1cnc2c(c1)C(=O)N([C@@H](C)CO)C[C@@H](C)[C@H](CN(C)C(=O)CCN1CCCCC1)O2", "relative growth": "0.987 (inactive)"}
{"smiles": "CCn1cc(C(=O)O)c(=O)c2ccc(C)nc21", "relative growth": "1.02 (inactive)"}
{"smiles": "C[C@@H]1CN([C@H](C)CO)C(=O)c2cccc(NC(=O)Nc3cccc4ccccc34)c2O[C@H]1CN(C)S(=O)(=O)c1ccccc1", "relative growth": "0.987 (inactive)"}
{"smiles": "Cc1noc(C)c1S(=O)(=O)N(C)C[C@@H]1Oc2ccc(NC(=O)Cc3cn(C)c4ccccc34)cc2CC(=O)N([C@H](C)CO)C[C@@H]1C", "relative growth": "1.01 (inactive)"}
{"smiles": "C[C@@H]1CN([C@@H](C)CO)C(=O)c2cc(NS(=O)(=O)c3cn(C)cn3)ccc2O[C@@H]1CN(C)Cc1ccncc1", "relative growth": "0.994 (inactive)"}
{"smiles": "C[C@H](NC(=O)C[C@H]1C=C[C@H](NC(=O)CN2CCOCC2)[C@@H](CO)O1)c1ccccc1", "relative growth": "0.983 (inactive)"}
{"smiles": "CC1CN(c2c(F)c(F)c3c(=O)c(C(=O)O)cn(C4CC4)c3c2F)CC(C)N1", "note": "(stereo not given)", "relative growth": "0.0486 (active)"}
{"smiles": "CC(=O)O.N=C(N)NN=Cc1c(Cl)cccc1Cl", "relative growth": "0.885 (inactive)"}
{"smiles": "CN[C@H]1CC[C@@H](c2ccc(Cl)c(Cl)c2)c2ccccc21", "relative growth": "0.868 (inactive)"}
